MazEF act: increases E. coli MazEF RNase cleavage of RNA. P0AE70. FAM/BHQ RNA-DNA oligo cleavage fluorescence, 5 h. activation, % at 20 µM. 350,000 tested, 0.32% active. AID 504720; in the data active = activation above about 50%
Target sequence (P0AE70 whole entry, looked up): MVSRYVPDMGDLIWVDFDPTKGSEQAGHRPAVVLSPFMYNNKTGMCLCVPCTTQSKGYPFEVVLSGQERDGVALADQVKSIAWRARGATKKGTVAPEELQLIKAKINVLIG
Mtb betalactam: beta-lactam sensitization of Mtb H37Rv; 330,000 tested, 0.27% active; M. tuberculosis H37Rv growth with meropenem, percent inhibition; inhibition, % at 25 µM; AID 434955; call rule not given here;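 also: growth measured after seven days incubation then overnight dye step; 0% = bacteria only wells and 100% = bacteria with antibiotic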
Mtb FBA inh: Mtb fructose-bisphosphate aldolase inhibition | inhibition, % at 1 µM | 360,000 tested, 2.3% active | P9WQA3 | purified M. tuberculosis FBA, fluorescence read-out;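 also: 0% = vehicle and 100% = reference inhibitor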
Target sequence (P9WQA3 whole entry, looked up): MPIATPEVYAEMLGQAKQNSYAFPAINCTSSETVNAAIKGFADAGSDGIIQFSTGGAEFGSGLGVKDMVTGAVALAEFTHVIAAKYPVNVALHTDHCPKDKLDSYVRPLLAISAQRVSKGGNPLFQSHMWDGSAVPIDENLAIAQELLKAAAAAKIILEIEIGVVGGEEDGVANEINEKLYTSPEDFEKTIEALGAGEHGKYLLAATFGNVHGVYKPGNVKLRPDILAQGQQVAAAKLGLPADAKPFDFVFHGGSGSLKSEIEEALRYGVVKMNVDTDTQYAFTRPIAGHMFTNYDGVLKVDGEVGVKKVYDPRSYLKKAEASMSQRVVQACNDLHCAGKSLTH
CCHFV vOTU inh: blocks the CCHF virus ovarian tumor domain protease | CCHFV vOTU protease, Pep-AMC fluorescence | inhibition, % at 11.5 µM | 370,000 tested, 0.55% active | AID 651958; in the data active = inhibition above about 30%; also: 0% = vehicle wells with enzyme and 100% = no enzyme wells
GDH-TPI counter-1: counter-screen for M. tuberculosis FBA inhibitors: GDH-TPI coupled enzymes | GDH-TPI coupled enzyme counterscreen, NADH absorbance | inhibition, % at 4.8 µM | 360,000 tested, 1.2% active; in the data active = inhibition above about 30%;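 also: 0% = DMSO wells and 100% = wells lacking the enzyme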
Mtb FBA confirm: confirmation of M. tuberculosis fructose-bisphosphate aldolase inhibitors. shares compounds with Mtb FBA inh. purified M. tuberculosis FBA, fluorescence read-out. inhibition, % at 1 µM. 5,600 tested, 78% active. AID 651616;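 also: 0% = vehicle wells and 100% = reference inhibitor wells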
GDH-TPI counter-2: inhibits GDH-TPI coupling enzymes, flagging Mtb FBA hits | GDH-TPI coupled enzyme counterscreen, fluorescence | shares compounds with Mtb FBA inh | inhibition, % at 1 µM | 5,600 tested, 81% active | AID 652141; in the data active = inhibition above about 10%
GDH-TPI dose: GDH-TPI dose response counter-screen for Mtb FBA. IC50, µM. GDH-TPI coupled enzyme assay, fluorescence, artifact counterscreen. 170 tested, 79% active. shares compounds with Mtb FBA inh. AID 652145; call rule not given here
Numbers without * were called inactive; nt = no result shown; + = active, no number. The list is not random: actives were taken first. Their share in the collection is about 4%. Rule as the data show it, unless noted: active = inhibition above about 27%; inactive = the rest.

SMILES	MazEF act	Mtb betalactam	Mtb FBA inh	CCHFV vOTU inh	GDH-TPI counter-1	Mtb FBA confirm	GDH-TPI counter-2	others
CC(=O)Oc1ccc2c(=O)c(-c3ccccc3)c(C)oc2c1	-14	-11	43*	-51	3	49*	43*
COCCn1c(-c2ccc3ccccc3c2)nc2c1c(=O)[nH]c(=O)n2CC(C)C	11	15	73*	6	-2	98*	83*
CCCc1nc(N2CCOCC2)c(C#N)c2c1CCCC2	4	4	30*	7	17	168*	141*
O=C(/C=C/c1cccs1)NC(=S)NNC(=O)c1ccccc1O	4	6	28*	5	25	-1	3
O=C1CN(Cc2ccccc2)C(=NCc2ccco2)S1	10	-1	28*	-12	3	184*	163*
CN(Cc1ccccc1)S(=O)(=O)c1cccc(C(=O)OCC2CCCCC2)c1	nt	nt	nt	9	nt	nt	nt
CCOC(=O)C1=C(C)NC2=C(C(=O)CC(C)(C)C2)C1c1ccc(N(C)C)cc1 (stereo not given)	10	-9	0	-16	3	nt	nt
COCC(C)OC(=O)c1c(N)n(CC(C)C)c2nc3ccccc3nc12 (stereo not given)	1	-11	99*	-243	9	4	3
CCOC(=O)COc1nc(-c2ccco2)cc(-c2ccco2)c1C#N	-18	18	80*	-124	15	16	14*
CN1CC=C2C(C#N)=C(N)C(C#N)(C#N)C(c3ccncc3)C2C1 (stereo not given)	-51	-6	20	nt	7	nt	nt
Cc1oc2ccccc2c1-c1cn2c(n1)SCC2	6	-6	102*	-121	5	52*	41*
O=C1NC(c2cccc(OCc3ccccc3)c2)Nc2ccccc21 (stereo not given)	4	nt	42*	-61	0	168*	134*
COCC#Cc1ccc(CC[C@H]2O[C@H]3CC[C@@H](CO)O[C@H]3C[C@H]2n2cc(C3CC3)nn2)cc1	nt	nt	nt	8	nt	nt	nt
Cc1[nH]n(-c2ccccc2)c(=O)c1C(C[N+](=O)[O-])c1ccc(Cl)cc1 (stereo not given)	-4	100	1	22	1	nt	nt
COC(=O)C1=C(C)N(Cc2ccco2)C(=O)/C1=C\c1ccc([N+](=O)[O-])cc1	-62	60	-14	-11	10	nt	nt
COc1ccccc1C(=O)NNC(=O)c1ccc(NS(=O)(=O)c2cccs2)cc1	-7	-19	-1	8	8	nt	nt
O=C(COC(=O)c1ccccc1NCCO)NNC(=O)c1cccs1	5	-12	60*	-120	6	+	+
C[C@@H]1C=CCCO[C@]12C(=O)Nc1ccccc12	nt	nt	nt	-9	nt	nt	nt
CC(=O)N1CCN(Cc2cc(=O)oc3ccc4ccccc4c23)CC1	nt	nt	4	10	nt	nt	nt
O=S(=O)(CC1NCc2cc(F)ccc21)NCc1ccc(F)cc1 (stereo not given)	nt	nt	nt	0	nt	nt	nt
Oc1ccc2cccnc2c1	7	-8	-5	1	3	nt	nt
CC(=O)c1sc2nc(SCC(=O)NCCc3ccccc3)[nH]c(=O)c2c1C	1	-6	29*	-4	53*	77*	73*
COc1cccc(/C=C/c2nc(S(=O)(=O)c3ccccc3)c(N(C)C)o2)c1	2	-6	47*	8	22	58*	44*
Cc1ccc(Cn2c(=N)c(C(=O)NC3CCCCC3)cc3c(=O)n4ccccc4nc32)cc1	-13	88	24	-1	-3	nt	nt
COc1ccc(NC(=O)CN(C)S(=O)(=O)c2ccc(Cl)cc2)c([N+](=O)[O-])c1	14	-7	0	nt	13	nt	nt
SMILES	MazEF act	Mtb betalactam	Mtb FBA inh	CCHFV vOTU inh	GDH-TPI counter-1	Mtb FBA confirm	GDH-TPI counter-2	others
CC(=O)c1ccc(-c2ccc(C(=O)N(C)Cc3nc4ccccc4c(=O)[nH]3)o2)cc1	-5	3	89*	-86	17	4	-4
COc1ccc(CCNC(=O)Cn2ccc3cc(S(=O)(=O)N4CCCC4)ccc32)cc1OC	3	-8	1	-4	-4	nt	nt
Cn1c(=O)c2cc(NC(=S)NC3CC3)ccc2n1Cc1ccc(F)cc1	nt	nt	14	-29	10	nt	nt
c1csc(-c2nc3ccccc3[nH]2)c1	8	-7	48*	-7	8	63*	47*
CN(C)c1ccc(-c2ccnc3c2CC(C)(C(=O)NCc2cccs2)O3)cc1 (stereo not given)	nt	nt	40*	-21	19	32*	9	GDH-TPI dose=1*
CC(=O)Nc1ccc(CCNC(=O)c2ccc3ccccc3c2O)cc1	4	nt	32*	-25	12	+	149*
CCN(CC)CCCNC(=O)c1cn(CC(C)C)c(=O)c2c1c1ccccc1n2C	6	5	35*	-13	7	105*	95*
COCCCNC(=O)C[C@H]1C[C@H](C(=O)N2CCOCC2)[C@@]2(C)c3[nH]c4cc(-c5ccco5)ccc4c3CCN2C1=O	0	nt	33*	-37	0	15	11*
Cc1cc(O)c(C(C[N+](=O)[O-])c2ccc(Cl)cc2)c(=O)o1 (stereo not given)	-15	-1	102*	9	9	-1	-4
COc1cccc(NC(=O)CN(C)C(=O)c2cc(-c3ccc(C)o3)nc3ccccc23)c1	1	3	56*	-85	6	37*	39*
O=C(Cn1ccc2ccccc2c1=O)N1CCN(Cc2ccc3c(c2)OCO3)CC1	9	-3	1	9	4	nt	nt
Cc1ccc(-n2nc3ccc(N)cc3n2)cc1Cl	-3	-2	28*	-76	6	59*	47*
Cc1c(C)c2ccc(OCC(=O)N3CCN(C(=O)C4COc5ccccc5O4)CC3)cc2oc1=O (stereo not given)	1	8	66*	-32	13	29*	17*
Cc1ccc2c(c1)C1CS(=O)(=O)N(C3CCCC3)C(=O)N1C2 (stereo not given)	nt	nt	nt	-1	nt	nt	nt
O=C(CC1CCCC1)Nc1ccc(Cl)c(S(=O)(=O)N2CCOCC2)c1	-16	-10	0	-3	8	nt	nt
Cc1ccc(-n2c(Cc3cccs3)nnc2SCc2ccc(C#N)cc2)cc1	nt	nt	nt	4	nt	nt	nt
CC(C)N1CCCCC(NC(=O)c2ccc(Br)cc2)C1=O (stereo not given)	nt	nt	nt	1	nt	nt	nt
COc1ccc(-c2oc3ccccc3c2C(=O)OCc2ccc([N+](=O)[O-])cc2)cc1	-9	3	2	9	2	nt	nt
COC(CNC(=O)CCc1c(C)nc2c(c(C)nn2-c2ccc(C)cc2)c1C)OC	7	2	40*	-9	19	-12	-12
COC(=O)[C@]12C[C@H](CC(=O)NCCC(C)C)C(=O)N(Cc3ccco3)C1=C[C@H](C1CCCC1)O[C@@H]2C	nt	nt	nt	19	nt	nt	nt
Cc1c(Cc2ccccc2)c(=O)oc2c(C)c(OCC(=O)N3CCC(C(=O)O)CC3)ccc12	-2	-8	107*	-49	21	60*	32*
CCOC(=O)C1CCN(S(=O)(=O)c2ccc(C(C)(C)C)cc2)CC1	0	-2	-3	-4	-4	nt	nt
CCC(C)NC(=O)CCC(=O)Nc1ccc2nc(N3CCOCC3)cc(C)c2c1 (stereo not given)	2	-3	77*	-51	22	3	-3

Compound activity deposited in PubChem BioAssay by several laboratories.
